In the library only some 2.2% were active in any assay of this set; here they are far more common.
PLCb3 inh = blocks human PLC-beta3 enzyme activity; Q01970; Purified PLC-beta3, fluorogenic substrate, fluorescence; inhibition, % at 12.2 µM; 0.18% of 370,000 active; AID 720704; in the data active = inhibition above about 11%;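 note: 0% = median of compound wells on plate and 100% = full blocker control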
FAS TE block = inhibitors of human fatty acid synthase thioesterase domain. P49327. recombinant FAS-TE, OMFH fluorogenic substrate, fluorescence endpoint. inhibition, % at 15 µM. 0.67% of 360,000 active;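 active = compounds whose normalised, plate-corrected inhibition of enzyme fluorescence in the single-dose primary screen is 50% or more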;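 note: 0% = DMSO with enzyme and 100% = substrate without enzyme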
Target sequence (P49327 whole entry, looked up, the tested form may be a part): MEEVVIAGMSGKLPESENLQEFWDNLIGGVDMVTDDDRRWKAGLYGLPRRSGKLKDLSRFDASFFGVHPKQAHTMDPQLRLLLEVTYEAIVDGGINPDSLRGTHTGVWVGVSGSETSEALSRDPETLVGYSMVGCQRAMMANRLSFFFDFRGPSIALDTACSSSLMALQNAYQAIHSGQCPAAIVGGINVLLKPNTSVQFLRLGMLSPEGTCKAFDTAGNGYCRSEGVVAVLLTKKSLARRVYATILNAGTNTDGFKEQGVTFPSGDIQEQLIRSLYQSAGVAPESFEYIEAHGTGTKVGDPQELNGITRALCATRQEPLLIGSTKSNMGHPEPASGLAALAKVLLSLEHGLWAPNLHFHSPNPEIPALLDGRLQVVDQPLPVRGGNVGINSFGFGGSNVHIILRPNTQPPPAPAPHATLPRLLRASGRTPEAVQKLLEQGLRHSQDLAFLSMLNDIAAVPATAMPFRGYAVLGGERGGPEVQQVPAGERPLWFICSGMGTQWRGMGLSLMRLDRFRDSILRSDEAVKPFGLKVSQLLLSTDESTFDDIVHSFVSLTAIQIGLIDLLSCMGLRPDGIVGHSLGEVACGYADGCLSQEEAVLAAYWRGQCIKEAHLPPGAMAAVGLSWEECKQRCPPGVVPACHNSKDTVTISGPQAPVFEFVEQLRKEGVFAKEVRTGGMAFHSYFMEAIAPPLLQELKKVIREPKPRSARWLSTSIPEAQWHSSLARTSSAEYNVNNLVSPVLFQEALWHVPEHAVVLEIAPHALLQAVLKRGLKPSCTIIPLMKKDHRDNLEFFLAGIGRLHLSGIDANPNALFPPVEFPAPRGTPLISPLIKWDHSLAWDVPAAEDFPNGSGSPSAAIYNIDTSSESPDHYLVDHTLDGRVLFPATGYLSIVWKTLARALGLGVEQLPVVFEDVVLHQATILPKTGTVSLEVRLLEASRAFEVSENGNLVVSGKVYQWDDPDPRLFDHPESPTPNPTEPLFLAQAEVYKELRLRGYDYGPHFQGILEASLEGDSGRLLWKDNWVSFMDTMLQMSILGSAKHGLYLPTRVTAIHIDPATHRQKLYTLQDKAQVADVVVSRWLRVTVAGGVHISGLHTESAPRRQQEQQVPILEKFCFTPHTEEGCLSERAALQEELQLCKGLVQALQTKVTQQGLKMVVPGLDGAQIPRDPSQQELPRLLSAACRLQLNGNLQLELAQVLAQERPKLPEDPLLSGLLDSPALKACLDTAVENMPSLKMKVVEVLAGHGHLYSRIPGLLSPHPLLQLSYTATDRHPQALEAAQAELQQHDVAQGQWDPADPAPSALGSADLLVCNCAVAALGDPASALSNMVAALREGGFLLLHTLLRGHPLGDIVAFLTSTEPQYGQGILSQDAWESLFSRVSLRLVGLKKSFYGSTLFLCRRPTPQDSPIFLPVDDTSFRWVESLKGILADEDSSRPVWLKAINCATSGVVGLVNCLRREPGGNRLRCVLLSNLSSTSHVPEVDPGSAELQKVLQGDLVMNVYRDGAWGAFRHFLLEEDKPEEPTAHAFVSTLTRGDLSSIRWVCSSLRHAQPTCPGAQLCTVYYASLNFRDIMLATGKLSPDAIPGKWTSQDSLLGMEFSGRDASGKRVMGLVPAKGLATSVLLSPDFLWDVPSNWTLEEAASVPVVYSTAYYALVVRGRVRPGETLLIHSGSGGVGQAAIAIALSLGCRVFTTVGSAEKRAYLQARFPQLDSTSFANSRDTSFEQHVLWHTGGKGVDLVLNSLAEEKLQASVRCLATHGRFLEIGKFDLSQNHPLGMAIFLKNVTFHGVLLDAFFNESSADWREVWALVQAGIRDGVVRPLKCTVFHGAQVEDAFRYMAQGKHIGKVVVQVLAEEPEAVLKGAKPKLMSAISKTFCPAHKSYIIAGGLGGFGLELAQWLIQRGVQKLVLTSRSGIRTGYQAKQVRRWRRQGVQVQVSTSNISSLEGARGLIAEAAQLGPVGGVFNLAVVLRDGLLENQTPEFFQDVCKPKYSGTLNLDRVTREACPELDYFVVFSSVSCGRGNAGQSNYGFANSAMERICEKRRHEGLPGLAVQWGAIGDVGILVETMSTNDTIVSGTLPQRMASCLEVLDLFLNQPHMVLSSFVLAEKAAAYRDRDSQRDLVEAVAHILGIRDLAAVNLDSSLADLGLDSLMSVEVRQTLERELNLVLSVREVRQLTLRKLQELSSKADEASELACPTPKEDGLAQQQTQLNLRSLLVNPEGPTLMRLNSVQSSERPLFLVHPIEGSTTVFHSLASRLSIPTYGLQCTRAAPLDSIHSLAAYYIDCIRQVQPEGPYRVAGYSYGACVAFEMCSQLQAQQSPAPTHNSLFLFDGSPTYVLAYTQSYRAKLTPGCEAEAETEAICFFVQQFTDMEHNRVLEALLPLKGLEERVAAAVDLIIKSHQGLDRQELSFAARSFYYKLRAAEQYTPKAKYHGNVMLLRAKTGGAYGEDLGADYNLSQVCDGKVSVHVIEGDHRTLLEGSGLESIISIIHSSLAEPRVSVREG
Cardio protect = protects H9c2 cardiomyocytes from peroxide injury. H2O2 injury protection, ATPLite, 2 h. AID 588492. protection from H2O2 cell death, % at 20 µM. 0.63% of 360,000 active;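 active = compounds giving at least 50% protection of heart cells from peroxide-induced death in the single-dose screen, raw or plate-pattern-corrected value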;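 note: 0% = DMSO wells with peroxide and 100% = DMSO wells without peroxide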
PLC-gamma1 inh = PLC-gamma1 (human) inhibition, primary screen | purified PLC-gamma1, fluorogenic substrate, fluorescence | inhibition, % at 12.2 µM | 0.84% of 370,000 active | AID 720700; in the data active = inhibition above about 9.5%
* hit, by the source's call; i = inactive; · = no result given; ! = not active in a repeat.

SMILES	PLCb3 inh	FAS TE block	Cardio protect	PLC-gamma1 inh
COc1cc(OC)cc(C(=O)NCCN2C(=O)S/C(=C\c3cccs3)C2=O)c1	-4	13	-18	2
O=C(N/N=C/c1ccccn1)c1[nH]c2ccc([N+](=O)[O-])cc2c1-c1ccccc1	-10	-24	84*	-2
CC(C)(C)C(=O)Cn1ncc(Cl)c(Cl)c1=O	3	-9	-12	0
CC1(c2cccc(Br)c2)NC(=O)N(CC(=O)Nc2cccnc2Cl)C1=O (stereo unspecified)	-1	2	0	10*
CCOc1ccc2nc(N=NC3=C(O)CC(C)(C)CC3=O)sc2c1	0	0	51*	-2
O=C(CN1CCN(c2ccc(F)cc2)CC1)Nc1ccccc1Br	4	17	2	17*
c1ccc(-c2ccc(CNc3nc(-c4ccccn4)nnc3-c3ccccc3)cc2)cc1	4	·	·	2
O=C(Cc1n[nH]c(=O)c2ccccc12)OCC(=O)c1ccccc1	-1	-2	61*	-2
CCn1c(SCC(=O)Nc2ccccc2N2CCCCC2)nc2c1c(=O)n(C)c(=O)n2C	-2	24	62*	-2
COc1ccc(CNc2nn3c(-c4cccc(C(=O)N(C)C)c4)cnc3s2)cc1	1	-3	76*	6
Cc1[nH]c2ccccc2c1/C=N/NC(=O)c1cccs1	-42	-4	56*	-33
CCOC(=O)C1=CCC(c2ccccc2C)N(S(=O)(=O)c2ccc(C)cc2)C1 (stereo unspecified)	-7	20	-3	2
C#CCOc1nc(Nc2cccc([N+](=O)[O-])c2)nc(OCC#C)n1	0	19	56*	1
CCCC(=O)N1CCC[C@]2(CC[C@H](CCC(=O)OCC)O2)C1	3	·	·	1
COc1ccc(C(=O)NCCS(=O)(=O)NCc2cccnc2)cc1	0	-7	8	2
COc1ccc(Cl)cc1S(=O)(=O)N1CCC(C(=O)NCC2CCCO2)CC1 (stereo unspecified)	-4	-6	-1	-2
CO[C@@H]1[C@H](O)CC[C@]2(O)CN(c3ccc(F)cc3)[C@](C)([C@H](O)CC=C(C)C)[C@@H]12	-6	·	·	-3
Cc1nc(NC(=O)c2ccccc2)sc1-c1cc(C(=O)N2CCOCC2)nn1Cc1ccccc1	-4	4	30	-4
Cc1c(O)c(CN2CCCCC2)cc2c1oc(=O)c1ccccc12	-45	-2	52*	-41
CCOC(=O)c1c(C)oc2c1c1c(c3ccccc32)OCN(Cc2ccccn2)C1	-24	-63	54*	-16
Brc1cc2c(cc1/C=N/Nc1nc(N3CCCC3)nc(N3CCOCC3)n1)OCO2	0	18	63*	4
CCCC(C)C(=O)Nc1ccc2c(c1)OCCO2 (stereo unspecified)	3	-6	2	1
C[C@@H]1CN([C@H](C)CO)C(=O)CCCn2cc(nn2)CO[C@H]1CN(C)S(=O)(=O)c1ccc2c(c1)OCCCO2	2	-11	0	1
Cc1nc(NC(=O)c2cc3c(C)nn(-c4ccccc4)c3s2)sc1C(=O)Nc1ccccc1	-7	8	64*	-6
CC(OC(=O)Cn1[nH]c(=O)c2ccccc2c1=O)C(=O)Nc1cccc(Cl)c1 (stereo unspecified)	0	0	59*	3
SMILES	PLCb3 inh	FAS TE block	Cardio protect	PLC-gamma1 inh
Cc1ccc(C)c(NC(=O)C(OC(=O)c2ccc(CO)cc2)c2ccccc2)c1 (stereo unspecified)	-108	-2	2	6
COc1ccc(/C=N/NC(=O)c2cccnc2)cc1CN1CCc2ccccc2C1	-12	-1	69*	-5
C[C@H](CO)N1C[C@H](C)[C@@H](CN(C)CC2CCOCC2)Oc2cc(C#Cc3ccccc3F)ccc2S1(=O)=O	-6	23	25	-5
COc1cc2oc3ccc(C#Cc4ccccn4)cc3c(=O)c2cc1OC	-124	7	66*	-72
CC(C)C[C@H](NC1(C(=O)NC2CCCCC2)CCOCC1)C(=O)NCC(c1ccccc1)c1ccccc1	-2	·	·	2
COc1cc2oc3cc(C#Cc4ccc(N)cc4)ccc3c(=O)c2cc1OC	i	2	72*	i
COc1cccc(NC(=O)c2oc3ccc(S(=O)(=O)N4CCOCC4)cc3c2C)c1	-7	6	85*	-3
CN(CC(=O)Nc1cccc(S(=O)(=O)NC2=NCCCCC2)c1)Cc1ccc(C(C)(C)C)cc1	0	66*	-5	1
COc1cccc(-c2cc(NC=O)c3ncc(-c4cccc(C(=O)N(C)C)c4)n3c2)c1	-46	3	32	-32
CN(C)Cc1cc(O)c(CN(C)C)cc1O	-29	-10	61*	-14
CC1(C)CC(C(=O)Nc2ccccc2)C(=O)O1 (stereo unspecified)	1	-5	4	-1
O=C(NCCc1ccccc1F)c1cc2ccccn2n1	-2	·	·	0
O=C(CCN1CCN(C(c2ccccc2)c2ccccc2)CC1)N/N=C/c1ccc(O)cc1O	-8	16	61*	-6
COc1cc(/C=N/NC(=O)c2ccccc2)ccc1O	-6	-7	2	-8
Cc1ccc(-c2nnc(SCC(=O)Nc3ccc4c(c3)OCCO4)n2-c2ccc(C)cc2)cc1	0	·	·	1
COc1cc(/C=C(\C#N)c2nc3ccc(C)cc3[nH]2)c([N+](=O)[O-])cc1OC	-272	2	85*	-237
O=C(COC(=O)c1c[nH]c2ccccc12)Nc1cccc(F)c1	-4	6	0	2
COC(=O)c1cc2ccc(OC)cc2c2cc(OC)c(OC)cc12	-467	15	55*	-347
CN(CC(=O)Nc1c(Cl)cccc1Cl)C(=O)Cn1[nH]c(=O)c2ccccc2c1=O	-1	-6	76*	-1
COc1ccc2cc(-c3cn(C(=O)N(c4ccccc4)c4ccccc4)nn3)ccc2c1	5	·	·	1
O=C(NNS(=O)(=O)c1ccccc1)c1csc(-c2cccnc2)n1	-7	-3	5	4
COc1ccc2oc(C(=O)Nc3ccc(N4CCOCC4)cc3)c(C)c2c1	-45	8	56*	-31
CCN1C(=O)/C(=C/c2nc3ccccc3c(=O)[nH]2)c2ccccc21	-64	-9	78*	-58
CC(NCc1ccco1)C(=O)N1CCCN(C)CC1 (stereo unspecified)	3	·	·	2
COC(=O)C[C@H]1CC[C@H]2[C@@H](COc3ccc(NC(=O)Nc4ccccc4)cc3C(=O)N2C)O1	1	·	·	2
COc1cc2c(cc1OC)CN(CC(=O)Nc1ccccc1C#N)CC2	-64	-8	74*	-45
COc1cccc(C(=O)Nc2cc(C)c3c(=O)oc4ccccc4c3n2)c1	-6	17	90*	-3
CCN(CC)S(=O)(=O)c1ccc2oc(C(=O)NCC3COc4ccccc4O3)c(C)c2c1 (stereo unspecified)	1	-42	54*	0
CC(=O)Nc1cccc(/C(C)=N/NC(=O)c2cccs2)c1	-3	-6	59*	1
